Common to all, as to experiment: DAPPL (digital affinity profiling via proximity ligation, sequencing); 10 mM Tris-HCl pH 7.5, 50 mM NaCl, 1 mM DTT, 4% glycerol, room temperature, 30 min; GST-TFs on glutathione beads, 16-mer random dsDNA library, 0.1% formaldehyde crosslink after washing; high values mean tight binding
Test [1] has as its target T1, FEV (Homo sapiens, UniProt Q99581 1-238).
T1 sequence: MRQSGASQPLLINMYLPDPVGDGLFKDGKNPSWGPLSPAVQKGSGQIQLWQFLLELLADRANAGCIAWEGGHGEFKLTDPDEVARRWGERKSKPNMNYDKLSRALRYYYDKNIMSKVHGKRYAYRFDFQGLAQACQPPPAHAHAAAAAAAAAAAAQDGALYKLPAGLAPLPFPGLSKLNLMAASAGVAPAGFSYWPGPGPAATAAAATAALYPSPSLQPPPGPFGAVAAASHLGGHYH
To be noted: protein: recombinant; tags: N-terminal GST; dsDNA, one strand shown. The method, boiled down:
(§1)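 Binding signal is defined as a hexamer's read frequency for one factor over its frequency for the tag-only sample. To obtain reads, GST-fused human transcription factors were expressed in yeast, captured on glutathione beads, barcoded with DNA and pooled with that sample. Pools met 200 nmole of a 16-mer random double-stranded DNA library in Tris/NaCl/DTT/glycerol buffer for 30 min at room temperature before washing, 0.1% formaldehyde crosslinking, proximity ligation (BsaI/T4 ligase, 1 h, 37 °C), PCR and Illumina NextSeq500 sequencing.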

In test [2] the target is ETV5 (Homo sapiens, UniProt P41161 1-510). To be noted: protein: recombinant; tags: N-terminal GST; dsDNA, one strand shown. In short, it runs like this: as §1
Chain of ETV5 (P41161 whole entry): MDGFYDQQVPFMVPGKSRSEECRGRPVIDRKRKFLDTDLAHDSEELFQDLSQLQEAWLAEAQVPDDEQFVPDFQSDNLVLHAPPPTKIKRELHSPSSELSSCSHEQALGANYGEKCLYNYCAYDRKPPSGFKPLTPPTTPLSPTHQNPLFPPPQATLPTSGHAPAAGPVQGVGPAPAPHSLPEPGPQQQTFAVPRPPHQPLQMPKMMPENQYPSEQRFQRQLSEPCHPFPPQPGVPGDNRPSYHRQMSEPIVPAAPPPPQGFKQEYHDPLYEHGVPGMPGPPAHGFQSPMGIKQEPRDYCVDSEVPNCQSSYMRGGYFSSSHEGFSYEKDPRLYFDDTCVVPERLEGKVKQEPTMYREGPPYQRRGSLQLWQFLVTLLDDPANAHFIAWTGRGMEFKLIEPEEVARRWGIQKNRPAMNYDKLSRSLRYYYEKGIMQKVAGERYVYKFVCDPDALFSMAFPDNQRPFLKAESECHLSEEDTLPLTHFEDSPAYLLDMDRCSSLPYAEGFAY
Test [3] concerns the target HSF1 (Homo sapiens, UniProt Q00613 1-529). To be noted: protein: recombinant; tags: N-terminal GST; chain copies: 3; dsDNA, one strand shown. In short, it runs like this: as §1
Test [4] deals with T2, SPIC (Homo sapiens, UniProt Q8N5J4 1-248).
T2 sequence: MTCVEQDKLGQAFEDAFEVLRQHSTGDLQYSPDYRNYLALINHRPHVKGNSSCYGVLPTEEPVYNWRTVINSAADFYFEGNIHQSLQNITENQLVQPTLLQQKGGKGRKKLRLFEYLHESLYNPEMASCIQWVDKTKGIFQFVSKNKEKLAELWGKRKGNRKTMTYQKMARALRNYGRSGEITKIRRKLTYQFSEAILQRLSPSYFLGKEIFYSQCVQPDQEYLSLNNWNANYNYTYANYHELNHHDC
To be noted: protein: recombinant; tags: N-terminal GST; dsDNA, one strand shown. In short, it runs like this:
as §1

Test [5] deals with ELF4 (Homo sapiens, UniProt Q99607 1-663). To be noted: protein: recombinant; tags: N-terminal GST; dsDNA, one strand shown. The method, boiled down: as §1
Chain of ELF4 (Q99607 whole entry): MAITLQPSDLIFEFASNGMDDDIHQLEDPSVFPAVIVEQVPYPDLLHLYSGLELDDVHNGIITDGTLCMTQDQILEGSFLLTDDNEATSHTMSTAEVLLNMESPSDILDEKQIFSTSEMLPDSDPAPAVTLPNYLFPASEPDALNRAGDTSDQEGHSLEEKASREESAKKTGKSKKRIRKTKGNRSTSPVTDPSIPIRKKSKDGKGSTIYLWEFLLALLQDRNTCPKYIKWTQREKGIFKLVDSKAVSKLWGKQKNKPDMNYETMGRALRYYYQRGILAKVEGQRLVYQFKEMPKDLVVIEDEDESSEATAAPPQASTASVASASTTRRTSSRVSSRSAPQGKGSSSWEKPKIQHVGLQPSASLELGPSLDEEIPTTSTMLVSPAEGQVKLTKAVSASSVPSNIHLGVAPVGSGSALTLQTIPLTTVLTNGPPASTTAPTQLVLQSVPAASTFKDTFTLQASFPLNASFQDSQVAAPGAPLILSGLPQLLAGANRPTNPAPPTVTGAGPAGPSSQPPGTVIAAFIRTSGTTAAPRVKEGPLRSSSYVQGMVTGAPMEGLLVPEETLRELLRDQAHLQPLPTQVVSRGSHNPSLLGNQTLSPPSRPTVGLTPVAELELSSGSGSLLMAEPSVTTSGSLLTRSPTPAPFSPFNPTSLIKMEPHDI
Test [6] concerns the target T3, ELK4 (Homo sapiens, UniProt P28324-2 1-405).
T3 sequence: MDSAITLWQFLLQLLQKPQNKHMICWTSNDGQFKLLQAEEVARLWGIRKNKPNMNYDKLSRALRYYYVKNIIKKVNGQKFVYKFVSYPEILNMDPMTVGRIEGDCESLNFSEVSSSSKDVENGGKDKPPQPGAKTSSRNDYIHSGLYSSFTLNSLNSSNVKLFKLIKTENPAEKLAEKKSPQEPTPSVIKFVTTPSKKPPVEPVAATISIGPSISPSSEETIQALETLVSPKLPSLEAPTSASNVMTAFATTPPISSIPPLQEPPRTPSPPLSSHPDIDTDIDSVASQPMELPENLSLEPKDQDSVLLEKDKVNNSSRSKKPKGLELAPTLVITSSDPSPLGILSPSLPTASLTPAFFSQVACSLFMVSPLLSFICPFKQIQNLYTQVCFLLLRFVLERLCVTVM
To be noted: protein: recombinant; tags: N-terminal GST; dsDNA, one strand shown. The method, boiled down:
as §1

For test [7], the target named is T4, ETV2 (Homo sapiens, UniProt O00321 1-342).
T4 sequence: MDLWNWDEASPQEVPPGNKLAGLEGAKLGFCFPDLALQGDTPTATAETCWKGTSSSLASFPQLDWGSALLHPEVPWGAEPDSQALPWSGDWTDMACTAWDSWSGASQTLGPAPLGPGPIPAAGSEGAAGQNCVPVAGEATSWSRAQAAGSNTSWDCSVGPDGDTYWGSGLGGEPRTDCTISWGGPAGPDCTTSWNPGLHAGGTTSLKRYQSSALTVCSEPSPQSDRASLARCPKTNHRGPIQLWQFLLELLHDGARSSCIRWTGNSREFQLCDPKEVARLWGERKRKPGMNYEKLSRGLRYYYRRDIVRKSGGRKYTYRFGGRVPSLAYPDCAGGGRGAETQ
To be noted: protein: recombinant; tags: N-terminal GST; dsDNA, one strand shown. In short, it runs like this: as §1

Test [8] concerns the target T5, ELF3 (Homo sapiens, UniProt P78545 1-371).
T5 sequence: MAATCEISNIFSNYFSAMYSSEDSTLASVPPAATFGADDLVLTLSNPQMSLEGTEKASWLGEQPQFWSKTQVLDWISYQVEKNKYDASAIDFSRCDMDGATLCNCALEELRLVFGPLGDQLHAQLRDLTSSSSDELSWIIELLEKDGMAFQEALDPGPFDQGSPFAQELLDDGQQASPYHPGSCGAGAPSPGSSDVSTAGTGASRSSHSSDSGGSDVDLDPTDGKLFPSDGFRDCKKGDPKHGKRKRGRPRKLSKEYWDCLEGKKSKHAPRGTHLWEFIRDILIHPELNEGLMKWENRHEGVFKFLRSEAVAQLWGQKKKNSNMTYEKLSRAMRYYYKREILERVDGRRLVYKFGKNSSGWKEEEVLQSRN
To be noted: protein: recombinant; tags: N-terminal GST; dsDNA, one strand shown. In short, it runs like this: as §1

For test [9], the target named is CRX (Homo sapiens, UniProt O43186 1-299). To be noted: protein: recombinant; tags: N-terminal GST; dsDNA, one strand shown. The method, boiled down: as §1
Chain of CRX (O43186 whole entry): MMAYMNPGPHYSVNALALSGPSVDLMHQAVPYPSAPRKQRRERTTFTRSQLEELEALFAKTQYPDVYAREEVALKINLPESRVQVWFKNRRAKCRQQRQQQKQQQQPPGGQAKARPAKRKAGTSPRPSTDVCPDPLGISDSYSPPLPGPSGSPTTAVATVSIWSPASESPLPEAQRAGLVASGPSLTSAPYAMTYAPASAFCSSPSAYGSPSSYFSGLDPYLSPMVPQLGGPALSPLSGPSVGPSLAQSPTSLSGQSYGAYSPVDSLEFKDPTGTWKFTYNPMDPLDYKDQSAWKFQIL
In test [10] the target is ETV1 (Homo sapiens, UniProt P50549 1-477). To be noted: protein: recombinant; tags: N-terminal GST; dsDNA, one strand shown. In short, it runs like this: as §1
Chain of ETV1 (P50549 whole entry): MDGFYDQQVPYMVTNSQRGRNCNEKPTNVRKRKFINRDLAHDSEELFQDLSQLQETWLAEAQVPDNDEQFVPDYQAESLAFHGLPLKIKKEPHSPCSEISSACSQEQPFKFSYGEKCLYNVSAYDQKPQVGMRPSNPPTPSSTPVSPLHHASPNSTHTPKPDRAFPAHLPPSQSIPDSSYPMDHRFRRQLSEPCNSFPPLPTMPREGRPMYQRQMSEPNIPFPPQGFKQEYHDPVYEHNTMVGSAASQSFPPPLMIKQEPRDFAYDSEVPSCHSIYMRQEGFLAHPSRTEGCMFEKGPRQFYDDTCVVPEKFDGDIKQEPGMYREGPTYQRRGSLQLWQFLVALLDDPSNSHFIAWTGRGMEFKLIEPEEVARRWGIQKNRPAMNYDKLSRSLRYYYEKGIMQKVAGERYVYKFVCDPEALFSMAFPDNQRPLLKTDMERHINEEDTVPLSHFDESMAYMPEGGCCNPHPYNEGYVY
In test [11] the target is T6, ERF (Homo sapiens, UniProt P50548 1-548).
T6 sequence: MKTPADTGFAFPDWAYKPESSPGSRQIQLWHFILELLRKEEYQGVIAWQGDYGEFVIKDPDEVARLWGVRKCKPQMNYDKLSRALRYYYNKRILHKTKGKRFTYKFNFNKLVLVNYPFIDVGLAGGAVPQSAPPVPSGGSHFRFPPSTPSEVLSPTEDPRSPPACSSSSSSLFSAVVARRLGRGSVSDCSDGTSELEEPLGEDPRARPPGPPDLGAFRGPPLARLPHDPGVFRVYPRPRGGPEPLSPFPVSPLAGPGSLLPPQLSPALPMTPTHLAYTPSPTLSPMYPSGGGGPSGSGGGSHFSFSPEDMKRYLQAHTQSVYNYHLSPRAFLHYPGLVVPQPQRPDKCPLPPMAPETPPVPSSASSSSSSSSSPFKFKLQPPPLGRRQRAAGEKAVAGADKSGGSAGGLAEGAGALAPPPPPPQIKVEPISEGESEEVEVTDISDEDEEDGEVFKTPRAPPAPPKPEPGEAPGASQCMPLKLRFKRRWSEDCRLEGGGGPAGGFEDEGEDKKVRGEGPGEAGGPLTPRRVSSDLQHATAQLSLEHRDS
To be noted: protein: recombinant; tags: N-terminal GST; dsDNA, one strand shown. In short, it runs like this:
as §1

For test [12], the target named is T7, ETV3L (Homo sapiens, UniProt Q6ZN32 1-361).
T7 sequence: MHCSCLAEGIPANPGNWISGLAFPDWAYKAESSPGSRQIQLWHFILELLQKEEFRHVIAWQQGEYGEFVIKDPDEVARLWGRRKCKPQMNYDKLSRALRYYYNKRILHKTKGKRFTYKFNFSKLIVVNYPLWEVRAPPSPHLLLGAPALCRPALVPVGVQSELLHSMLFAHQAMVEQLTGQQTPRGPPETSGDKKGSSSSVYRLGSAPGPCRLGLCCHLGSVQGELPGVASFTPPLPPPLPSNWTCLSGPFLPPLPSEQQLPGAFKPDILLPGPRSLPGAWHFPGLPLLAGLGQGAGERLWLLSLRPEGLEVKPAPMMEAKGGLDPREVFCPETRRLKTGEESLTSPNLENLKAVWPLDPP
To be noted: protein: recombinant; tags: N-terminal GST; dsDNA, one strand shown. In short, it runs like this: as §1

Test [13] has as its target T8, ETS2 (Homo sapiens, UniProt P15036 1-469).
T8 sequence: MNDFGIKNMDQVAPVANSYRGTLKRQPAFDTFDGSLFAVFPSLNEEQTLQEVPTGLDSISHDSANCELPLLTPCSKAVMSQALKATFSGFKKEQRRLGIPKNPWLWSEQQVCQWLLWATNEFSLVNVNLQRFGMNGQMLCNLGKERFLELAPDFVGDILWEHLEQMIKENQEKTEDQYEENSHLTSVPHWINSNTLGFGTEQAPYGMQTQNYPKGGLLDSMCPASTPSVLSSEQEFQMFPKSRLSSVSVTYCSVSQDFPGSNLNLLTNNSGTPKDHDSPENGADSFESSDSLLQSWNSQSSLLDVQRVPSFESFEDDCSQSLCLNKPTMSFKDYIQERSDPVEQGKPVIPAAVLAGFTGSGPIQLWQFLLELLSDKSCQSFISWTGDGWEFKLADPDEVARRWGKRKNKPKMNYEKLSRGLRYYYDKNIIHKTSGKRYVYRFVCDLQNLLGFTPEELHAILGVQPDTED
To be noted: protein: recombinant; tags: N-terminal GST; dsDNA, one strand shown. In short, it runs like this: as §1

Test [14] addresses T9, SPDEF (Homo sapiens, UniProt O95238 1-335).
T9 sequence: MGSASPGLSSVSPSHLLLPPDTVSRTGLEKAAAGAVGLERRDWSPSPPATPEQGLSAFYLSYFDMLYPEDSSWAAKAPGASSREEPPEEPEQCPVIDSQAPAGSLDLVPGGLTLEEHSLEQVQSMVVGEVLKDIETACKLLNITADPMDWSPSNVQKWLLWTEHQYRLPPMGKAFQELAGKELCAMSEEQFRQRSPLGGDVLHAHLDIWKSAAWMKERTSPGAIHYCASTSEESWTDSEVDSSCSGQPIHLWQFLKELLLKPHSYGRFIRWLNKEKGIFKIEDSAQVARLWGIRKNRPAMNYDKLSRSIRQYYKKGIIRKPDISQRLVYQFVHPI
To be noted: protein: recombinant; tags: N-terminal GST; dsDNA, one strand shown. The method, boiled down:
as §1

Test [15] has as its target T10, ETV7 (Homo sapiens, UniProt Q9Y603 1-341).
T10 sequence: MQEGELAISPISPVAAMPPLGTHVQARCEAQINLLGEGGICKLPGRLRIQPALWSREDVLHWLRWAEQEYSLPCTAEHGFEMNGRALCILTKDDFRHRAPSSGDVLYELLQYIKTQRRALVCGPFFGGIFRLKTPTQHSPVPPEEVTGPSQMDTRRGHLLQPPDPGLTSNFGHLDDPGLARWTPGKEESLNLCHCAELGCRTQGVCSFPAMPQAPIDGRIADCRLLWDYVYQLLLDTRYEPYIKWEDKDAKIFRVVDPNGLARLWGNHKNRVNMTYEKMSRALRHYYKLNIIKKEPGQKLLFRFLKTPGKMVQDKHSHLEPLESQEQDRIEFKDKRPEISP
To be noted: protein: recombinant; tags: N-terminal GST; dsDNA, one strand shown. The method, boiled down:
as §1

For test [16], the target named is T11, ELF5 (Homo sapiens, UniProt Q9UKW6-2 1-255).
T11 sequence: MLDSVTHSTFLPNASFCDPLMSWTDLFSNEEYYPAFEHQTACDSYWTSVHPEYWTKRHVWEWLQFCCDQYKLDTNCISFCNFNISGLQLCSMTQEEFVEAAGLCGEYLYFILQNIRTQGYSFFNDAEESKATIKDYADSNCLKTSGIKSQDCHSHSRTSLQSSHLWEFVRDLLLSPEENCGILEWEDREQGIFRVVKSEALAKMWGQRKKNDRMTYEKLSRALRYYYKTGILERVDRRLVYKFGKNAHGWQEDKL
To be noted: protein: recombinant; tags: N-terminal GST; dsDNA, one strand shown. In short, it runs like this:
as §1

Test [17] addresses T12, ETV3 (Homo sapiens, UniProt P41162-2 1-143).
T12 sequence: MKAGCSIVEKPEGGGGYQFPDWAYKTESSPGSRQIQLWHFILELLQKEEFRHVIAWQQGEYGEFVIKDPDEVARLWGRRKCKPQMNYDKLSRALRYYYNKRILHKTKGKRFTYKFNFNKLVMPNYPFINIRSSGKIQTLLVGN
To be noted: protein: recombinant; tags: N-terminal GST; dsDNA, one strand shown. The method, boiled down: as §1

Test [18] deals with ETV6 (Homo sapiens, UniProt P41212 1-452). To be noted: protein: recombinant; tags: N-terminal GST; dsDNA, one strand shown. The method, boiled down:
as §1

Chain of ETV6 (P41212 whole entry): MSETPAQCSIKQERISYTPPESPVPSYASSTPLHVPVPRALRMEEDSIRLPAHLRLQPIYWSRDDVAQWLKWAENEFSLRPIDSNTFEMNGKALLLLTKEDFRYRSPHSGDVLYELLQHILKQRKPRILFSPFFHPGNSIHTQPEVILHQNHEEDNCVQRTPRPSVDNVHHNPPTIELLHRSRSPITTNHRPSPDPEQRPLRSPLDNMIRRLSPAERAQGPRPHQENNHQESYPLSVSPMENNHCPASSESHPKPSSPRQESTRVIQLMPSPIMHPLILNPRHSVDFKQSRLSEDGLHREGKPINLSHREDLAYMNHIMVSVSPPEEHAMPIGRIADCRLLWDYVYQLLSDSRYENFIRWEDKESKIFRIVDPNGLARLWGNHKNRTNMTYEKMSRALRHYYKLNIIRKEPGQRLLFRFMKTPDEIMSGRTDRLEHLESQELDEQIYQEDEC
Chain of HSF1 (Q00613 whole entry): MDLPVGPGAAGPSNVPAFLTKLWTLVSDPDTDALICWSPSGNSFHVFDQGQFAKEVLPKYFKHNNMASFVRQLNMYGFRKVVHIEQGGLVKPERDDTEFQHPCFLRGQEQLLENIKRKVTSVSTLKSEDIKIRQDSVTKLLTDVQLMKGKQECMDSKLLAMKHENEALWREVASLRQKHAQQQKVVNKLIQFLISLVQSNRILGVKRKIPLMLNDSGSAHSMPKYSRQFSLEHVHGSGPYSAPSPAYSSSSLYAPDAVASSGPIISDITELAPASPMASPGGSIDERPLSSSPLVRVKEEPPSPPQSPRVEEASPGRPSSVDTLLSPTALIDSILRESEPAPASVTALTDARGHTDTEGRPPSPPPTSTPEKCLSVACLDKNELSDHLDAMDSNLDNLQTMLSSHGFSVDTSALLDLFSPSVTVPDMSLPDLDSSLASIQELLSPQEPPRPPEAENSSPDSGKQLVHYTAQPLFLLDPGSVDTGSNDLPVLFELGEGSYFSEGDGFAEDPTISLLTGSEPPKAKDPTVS

In the case of AACTTT, the binding signal in test [1] is 1.18 fold enrichment (6-mer frequency, TF over GST control); in [2], 1.19 fold enrichment (6-mer frequency, TF over GST control); in [3] it was 1.68 fold enrichment (6-mer frequency, TF over GST control); in test [4], 1.45 fold enrichment (6-mer frequency, TF over GST control); in test [5], 1.19 fold enrichment (6-mer frequency, TF over GST control); in test [6], 1.32 fold enrichment (6-mer frequency, TF over GST control). The binding signal in test [7] was 1.3 fold enrichment (6-mer frequency, TF over GST control); in test [8], 1.33 fold enrichment (6-mer frequency, TF over GST control); in test [9] it was 1.27 fold enrichment (6-mer frequency, TF over GST control); in test [10], 1.23 fold enrichment (6-mer frequency, TF over GST control); in [11] it was 1.27 fold enrichment (6-mer frequency, TF over GST control); in test [12] it was 1.26 fold enrichment (6-mer frequency, TF over GST control). Moreover, the binding signal was 1.2 fold enrichment (6-mer frequency, TF over GST control) in [13]; 1.17 fold enrichment (6-mer frequency, TF over GST control) in test [14]; 1.2 fold enrichment (6-mer frequency, TF over GST control) in test [15]; 1.3 fold enrichment (6-mer frequency, TF over GST control) in test [16]; 1.4 fold enrichment (6-mer frequency, TF over GST control) in [17]; 1.22 fold enrichment (6-mer frequency, TF over GST control) in test [18].

For the origin of these results see publication PMC7862700, “An all-to-all approach to the identification of sequence-specific readers for epigenetic DNA modifications on cytosine”.
